The text below walks through data of PubChem BioAssay (NCATS).

Records with an inconclusive call do not appear. A number with no mark means an inactive call. Activity calls are given as the source filed them. The call rests on the fitted dose curve; in most records, active means well fitted curve in the direction sought with a large enough effect; inconclusive means small, poorly fitted or top-dose-only effect, or another doubt; inactive means no such curve, though single readings can be large; an effect the other way counts as inactive or inconclusive.

In assay [1] the target is Cellular tumor antigen p53 (Homo sapiens) (UniProt P04637). The assay is described as follows: Primary qHTS for small molecule compounds that upregulate eGFP-tagged delta133p53alpha (in N-terminal) cells. (AID 2060322). Further: nearly all actives have a fitted effect of over 75% in size. Further: potency means the concentration at half of the fitted maximal effect.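 On activation: cells pre-induced with doxycycline then dosed without doxycycline; 0% = DMSO vehicle and 100% = reference activator.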 To be noted: NCI-H358 eGFP-delta133p53alpha fluorescence, 24 h; activation: stronger effect = higher value. In short, it runs like this:
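NCI-H358 cells pre-induced 24 h with 10 ng/ml doxycycline for eGFP-delta133p53alpha, plated dox-free and exposed 24 h at 37C to titrated compounds. Fixed, Hoechst-stained; gated GFP peak intensity by laser scanning cytometry, normalized to DMSO (0%) and 57.5 uM 5-azacytidine (100%).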

Assay [2] addresses Aldehyde dehydrogenase, mitochondrial (Homo sapiens) (UniProt P05091). The assay is described as follows: qHTS for Inhibitors of the Aldehyde Dehydrogenase Family (ALDH2) Primary screen (AID 2061308).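 Further: plate controls were vehicle for no effect and reference inhibitor for full effect; nearly all actives have a fitted effect of over 55% in size.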 Conditions: ALDH2 enzyme inhibition qHTS, 1536-well; series mostly up to 56 µM. (In qHTS, concentration-response curves come from the screen itself.)
Assay [3] concerns the target Retinaldehyde dehydrogenase 3 (Homo sapiens) (UniProt P47895). The assay is described as follows: qHTS for Inhibitors of the Aldehyde Dehydrogenase Family (ALDH1A3) Primary screen (AID 2061315).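 Further: plate controls were DMSO vehicle for no effect and reference inhibitor for full effect.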 To be noted: ALDH inhibition qHTS; series mostly up to 56 µM.

Cellular tumor antigen p53 (Homo sapiens), sequence (P04637 whole entry, looked up): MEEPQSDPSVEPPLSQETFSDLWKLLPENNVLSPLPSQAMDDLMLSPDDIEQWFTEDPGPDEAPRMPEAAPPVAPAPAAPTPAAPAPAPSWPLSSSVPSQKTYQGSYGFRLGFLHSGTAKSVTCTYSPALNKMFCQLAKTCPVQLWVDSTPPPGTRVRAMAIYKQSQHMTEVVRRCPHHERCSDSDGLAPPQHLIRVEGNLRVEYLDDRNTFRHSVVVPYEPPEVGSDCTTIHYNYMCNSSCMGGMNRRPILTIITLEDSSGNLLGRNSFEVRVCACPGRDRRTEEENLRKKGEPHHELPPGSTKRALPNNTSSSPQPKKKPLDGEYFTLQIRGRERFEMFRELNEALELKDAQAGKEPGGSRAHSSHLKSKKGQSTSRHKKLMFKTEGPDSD

With `CC1=CC2/C=C(\C)CCC(O)C(O)C(O)CC(=O)C23C(=O)NC(CC(C)C)C3C1C` (configuration not stated), in assay [1], the activation was -32.8%. For the same compound, the Potency entry in assay [2] and in assay [3] was “inactive” in each case.
For the compound `CC[C@@]1(O)C(=O)OCc2c1cc1n(c2=O)Cc2cc3c(OC)cccc3nc2-1`, the Potency in assay [1] was 6.59 µM (active). Moreover, the Potency result in assay [2] and in assay [3] was “inactive” in each case.
`CCCCCn1cc(C(=O)C2C(C)(C)C2(C)C)c2ccccc21`: in assay [1], the activation was -0.955%. In addition, the Potency entry in assay [2] and in assay [3] was “inactive” each time.
As for `COCC(C(=O)OC1CC2CCC(C1)N2C)c1ccccc1` (configuration not stated), in assay [1], the activation is 4.33%. Moreover, the Potency entry in assay [2] and in assay [3] was “inactive” each time.
With `C=C1C(=O)CC2OC2(C)CC2OC(=O)C(=C)C2C(O)C1OC(=O)/C(C)=C\C` (configuration not stated), the Potency in assay [1] is 18.6 µM (active). Moreover, the Potency entry in assay [2] and in assay [3] was “inactive” in each case.
In the case of `C[C@@]1(CO)[C@H](O)CC[C@@]2(C)[C@H]1CC[C@H]1C[C@@H]3C[C@@]12CC[C@]3(O)CO`, in assay [1], the activation was -3.82%. Besides, the Potency entry in assay [2] and in assay [3] was “inactive” in each case.
For `COC(=O)CC1CC2(C(=O)c3c(O)cccc3C2(O)C(=O)OC)C(C)O1` (configuration not stated), the activation in assay [1] was 8.4%. Besides, the Potency entry in assay [2] and in assay [3] was “inactive” each time.
Turning to `CO[C@H]1C[C@H](O[C@H]2CC[C@@]3(C)C(=CCC4C3CC[C@]3(C)[C@@H](C5=CC(=O)OC5)CC[C@]43O)C2)O[C@@H](C)[C@@H]1O[C@@H]1O[C@H](CO[C@@H]2O[C@H](CO)[C@@H](O)[C@H](O)[C@H]2O)[C@@H](O)[C@H](O)[C@H]1O` (some centres not stated), the activation in assay [1] was 0%. The Potency result in assay [2] and in assay [3] was “inactive” in each case.
For the compound `COC1CC(=O)C23C(=O)NC(CC(C)C)C2C(C)=C(C)C(OO)C3/C=C(\C)CCC(O)C1O` (configuration not stated), in assay [1], the activation is -4.58%. The Potency result in assay [2] and in assay [3] was “inactive” in each case.
`C=C1C[C@]2(O)[C@@]3(C)CCC(=O)C(C)(C)C3=C(O)C(=O)[C@@]2(C)[C@@H]2C(=O)O[C@@](C)(C(=O)OC)C(=O)[C@@]12C`: the activation in assay [1] was -4.58%. Besides, the Potency result in assay [2] and in assay [3] was “inactive” in each case.
As to `COC(=O)[C@@]1(C)C(=O)C=C[C@]2(C)c3c(O)cc(C(C)C)cc3[C@H](O)[C@@H](OC(C)=O)C12` (some centres not stated), in assay [1], the activation was -3.05%. Besides, the Potency entry in assay [2] and in assay [3] was “inactive” each time.
As for `CC(=O)OC[C@]12C[C@H](OC(=O)CC(C)C)C(C)=C[C@H]1O[C@@H]1[C@H](O)[C@@H](OC(C)=O)[C@@]2(C)[C@@]12CO2`, the Potency in assay [1] was 0.0828 µM (active). In addition, the Potency entry in assay [2] and in assay [3] was “inactive” throughout.
Turning to `CN1C(=O)N(c2ccc(C#N)c(C(F)(F)F)c2)C(=O)[C@@]1(CO)c1ccccc1`, in assay [1], the activation was -3.67%. For the same compound, the Potency entry in assay [2] and in assay [3] was “inactive” each time.
As to `O=C(O)CCCCCCNC1c2ccccc2CCc2ccccc21`, the activation in assay [1] is 5.67%. Also, the Potency result in assay [2] and in assay [3] was “inactive” in each case.
